The results in this text go back to PubChem BioAssay (Tox21).

Several values for one entry are separate records, joined by “and”; a condition that tells them apart may be missing. Equal entries are not always repeated. Records with an inconclusive call do not appear. Unmarked numbers belong to inactive results. Activity calls are given as the source filed them. Calls follow the shape of the dose curve; as a rule, active = well fitted activation curve with a large enough effect in the repeat runs; inconclusive = weak or mixed curves; inactive = no such curve, though single readings can be large or run the other way.
% is scaled to controls: 0 for no effect and ±100 for the full control effect; potency is read from the fitted curve at half-maximal effect.

The target of the test is Nuclear receptor subfamily 1 group I member 3 (Homo sapiens) (UniProt Q14994). The test can be described thus: qHTS assay to identify small molecule agonists of the constitutive androstane receptor (CAR) signaling pathway (AID 1224839). Also: nearly all actives have a fitted effect of over 15% in size.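 As to activation: HepG2 cells stably carrying human CAR and a CYP2B6 luciferase reporter.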 The conditions noted are these: HepG2 hCAR CYP2B6-luciferase, agonist mode, 24 h; series mostly up to 92.4 µM; activation: at the top concentration. From the text: National Center for Advancing Translational Sciences [NCATS] NIH Chemical Genomics Center [NCGC] U.S. Environmental Protection Agency [EPA] National Institutes of Environmental Health Sciences [NIEHS] National Toxicology Program [NTP] Assay overview: The constitutive androstane receptor (CAR) is a nuclear receptor which regulates multiple drug metabolizing enzymes (DMEs) and transporters. Activating CAR will generally increase the transcription and subsequent translation of CYP2B6 and CYP3A4. These two DMEs represent about 50% of the drug metabolizing potential in the body. […] Recently, there have also been studies performed indicating CARs role in energy metabolism and cancer therapy. Therefore, inducing CARs activity could have a potential effect on diabetes and cancer. Identifying environmental toxins and compounds which modulate CAR, through the use of the Tox21 10K compound collection, will be an important step in determining the toxicity and potential therapeutic effects these factors will have on the human body.
Chain of Nuclear receptor subfamily 1 group I member 3 (Homo sapiens) (Q14994 whole entry, looked up): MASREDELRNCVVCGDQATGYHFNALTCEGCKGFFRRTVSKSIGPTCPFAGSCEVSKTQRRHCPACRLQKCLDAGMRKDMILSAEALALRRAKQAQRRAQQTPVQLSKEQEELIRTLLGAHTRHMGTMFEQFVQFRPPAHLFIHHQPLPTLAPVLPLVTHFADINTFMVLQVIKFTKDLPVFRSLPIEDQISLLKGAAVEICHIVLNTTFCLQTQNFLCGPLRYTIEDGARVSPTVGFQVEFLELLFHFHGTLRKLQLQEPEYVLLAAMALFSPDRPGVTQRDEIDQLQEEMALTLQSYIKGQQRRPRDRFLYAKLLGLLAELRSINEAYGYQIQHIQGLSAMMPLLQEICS
Assay Protocol Summary: A double-stable (hCAR and CYP2B6-2.2kb) transfected cell line, derived from human hepatoma (HepG2) cells, was utilized for the duration of the quantitative high-throughput screens. The HepG2-CYP2B6-hCAR cells suspended in DMEM culture medium supplemented with 10% FBS, 5 ug/mL blasticidin, 0.5 mg/mL geneticin, 100 U/mL penicillin and 100 ug/mL streptomycin were dispensed at 2500 cells/4 uL/well in 1536-well white solid bottom plates using a Multidrop Combi. After the assay plates were incubated at 37 C/5% CO2 for 4 hrs, 23 nL of compounds at 15 concentrations (from 5-48 columns) or positive control (from 1 to 4 columns) were transferred to the assay plates using a Pintool station. One uL of PK11195, was added using a Flying Reagent Dispenser to generate a final concentration of 0.75 uM PK11195 inside each well. After a 24 hr incubation period at 37 C/5% CO2, four uL of ONE-Glo reagent was added into the assay plates using a Flying Reagent Dispenser. After a 30 min incubation period at room temperature, the luminescence intensity in the assay plates was measured using a ViewLux plate reader.
For orientation: qHTS replaces the single test concentration by a dilution series.
As for `CCNc1nc(NC(C)C(C)C)nc(SC)n1` (stereo not given), the Potency is 48.6 µM (active).

Turning to `C[C@]12C/C(=C/O)C(=O)C[C@@H]1CC[C@@H]1[C@@H]2CC[C@@]2(C)[C@H]1CC[C@]2(C)O`, the Potency result is “inactive”.

For the compound `Cc1cc2c3c(c1)C(c1ccccc1)=N[C@@H](NC(=O)c1ccncc1)C(=O)N3CC2`, the “activation” value was -3.47%.

On to `BrCCCBr`, for which the “activation” value is -0.143%.

With `CCC1(CC)C(=O)N=C(O)NC1=O`, the “activation” value was -3.4%.

For the compound `CN/C(=N\[N+](=O)[O-])NCc1cnc(Cl)s1`, the “activation” value is -1.11%.

As for `CCOP(=S)(NC(C)C)Oc1ccccc1C(=O)OC(C)C` (stereo not given), the Potency was 7.7 µM (active).

Turning to `BrCC(Br)(Br)Br`, the “activation” value is -2.24%.

For the compound `O=[N+]([O-])c1cc(C(F)(F)F)c(Cl)c([N+](=O)[O-])c1Nc1ncc(C(F)(F)F)cc1Cl`, the “activation” value was -24.5%.

As for `CN(C)CCc1c[nH]c2ccccc12`, the “activation” value is -0.953%.

In the case of `COc1nc(C)nc(NC(=O)NS(=O)(=O)c2ccccc2Cl)n1`, the “activation” value is 1.27%.

For the compound `Brc1ccc(Oc2ccc(Br)cc2Br)c(Br)c1`, the Potency is 54.5 µM (active).

As to `CC(C)c1c(CN(C)C(C)Cc2ccccc2)n(C)n(-c2ccccc2)c1=O` (stereo not given), the Potency is 13.3 µM (active).

Consider `Clc1c(Cl)c(Cl)c(Cl)c(Cl)c1Cl`, for which the activation is -1% [at 8.39 µM].

`O=[N+]([O-])C(Br)Br`: the “activation” value was -0.847%.

Consider `C#CCO`, for which the “activation” value was -1.56%.

For the compound `CCC[CH2][Sn]([CH2]CCC)([CH2]CCC)[CH2]CCC`, the “activation” value was -23.1%.

For `CCc1cccc(C)c1N(C(=O)CCl)[C@@H](C)COC`, the Potency was 19.3 µM (active).

With `COC(=O)C(C)N(C(=O)c1ccco1)c1c(C)cccc1C` (stereo not given), the Potency was 15.3 µM (active).

Consider `C[C@H]1[C@H](c2ccc(Cl)cc2)SC(=O)N1C(=O)NC1CCCCC1`, for which the Potency is 54.5 µM (active).

As to `c1ccc(N=NNc2ccccc2)cc1`, the Potency was 28.3 µM (active) and 27.3 µM (active).

Regarding `C=CC(=O)[O][Sn]([CH2]CCC)([CH2]CCC)[CH2]CCC`, the “activation” value is -24.2%.

Consider `CCCCc1ccccc1`, for which the “activation” value is -1.11%.

On to `Nc1ccccc1-c1ccccc1`, for which the “activation” value was 1.52%.

For `S=C=NCCc1ccccc1`, the Potency is 9.71 µM (active).

Turning to `CN1CCc2cc3c(cc2C1O)OCO3` (stereo not given), the “activation” value was -0.985%.

`C=CCBr`: the “activation” value was -0.208%.

In the case of `Cc1ccc([N+](=O)[O-])[c]2c1[O][Hg]2`, the “activation” value was -18.6% [at 42.5 µM].

As for `CNC(=O)CSP(=O)(OC)OC`, the “activation” value was -1.53%.

`O=C(N[C@@H]1N=C(c2ccccc2F)c2cccc3c2N(CC3)C1=O)c1cc2ccccc2[nH]1`: the Potency is 2.98 µM (active).

Take `[Cl][Hg][c]1ccccc1`: the “activation” value was -26.2%.

Take `CC(Cc1ccc2c(c1)OCO2)NO` (stereo not given): the “activation” value was 2.5%.

On to `COP(=S)(NC(C)C)Oc1ccc(C)cc1[N+](=O)[O-]` (stereo not given), for which the Potency is 6.86 µM (active).

Consider `ClCBr`, for which the “activation” value is 6.58%.

On to `O=C1C2(Cl)C3(Cl)C4(Cl)C(Cl)(Cl)C5(Cl)C3(Cl)C1(Cl)C5(Cl)C24Cl` (stereo not given), for which the Potency result was “inactive”.

In the case of `CC(C)NCC(O)c1ccccc1Cl` (stereo not given), the “activation” value is 0.194% [at 42.5 µM].

Regarding `O=C(N[C@H]1N=C(c2ccccc2F)c2cccc3c2N(CC3)C1=O)c1cc2ccccc2[nH]1`, the “activation” value was -5.13% [at 42.5 µM].

Turning to `CCCCC/C=C\C/C=C\C/C=C\C/C=C\CCCC(=O)NCC(=O)O`, the “activation” value was 1.74% [at 42.5 µM].

Take `COc1ccc(Cc2nccc3cc(OC)c(OC)cc23)cc1OC`: the Potency is 15 µM (active).

On to `CC(C)N(C(=O)SC/C(Cl)=C/Cl)C(C)C`, for which the “activation” value is 6.91%.
